RORg inh: ROR gamma (mouse) transcription inhibition | Drosophila S2 Gal4-RORgamma UAS-luciferase reporter, 20 h | Potency, µM (series often up to 53.6 µM), for inactives: at the highest dose activity change, negative = inhibition, usual class: inhibitors | AID 2551 | P51450 | 310,000 tested, 5.4% active; note: nearly all actives have a fitted effect of over 60% in size
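Luciferase reporter read in Schneider cells carrying Gal4-RORγ (mouse) and UAS-Photinus luciferase; cells given compound 1 h before 700 uM copper sulfate induction, then incubated 20 h at ambient temperature.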
TDP1 cell CPT: DT40-hTDP1 cell growth loss with CPT; chicken DT40 Tdp1-/-;hTDP1 cells + 20 nM CPT, ATP luminescence, 48 h; Potency, µM (top dose mostly 46.2 µM), without a hit: at the top dose activity change, negative = growth inhibition, most hits filed as inhibitors; 420,000 tested, 12% active; AID 686979; note: nearly all actives have a fitted effect of over 55% in size
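Chicken DT40 Tdp1-/- cells complemented with human TDP1, 400 cells/well, exposed to compounds plus 20 nM camptothecin for at least 48 h at 37 C; viability read as ATP content by CellTiter-Glo luminescence.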
TDP1 block: TDP1 (human) enzyme inhibition; Potency, µM (titrated, usually from 130 µM), without a hit: at the top dose activity change, negative = inhibition, most hits filed as inhibitors; 350,000 tested, 0.28% active; recombinant TDP1, AlphaScreen DNA substrate cleavage; AID 485290; note: nearly all actives have a fitted effect of over 40% in size
Target sequence (Q9NUW8 whole entry, looked up): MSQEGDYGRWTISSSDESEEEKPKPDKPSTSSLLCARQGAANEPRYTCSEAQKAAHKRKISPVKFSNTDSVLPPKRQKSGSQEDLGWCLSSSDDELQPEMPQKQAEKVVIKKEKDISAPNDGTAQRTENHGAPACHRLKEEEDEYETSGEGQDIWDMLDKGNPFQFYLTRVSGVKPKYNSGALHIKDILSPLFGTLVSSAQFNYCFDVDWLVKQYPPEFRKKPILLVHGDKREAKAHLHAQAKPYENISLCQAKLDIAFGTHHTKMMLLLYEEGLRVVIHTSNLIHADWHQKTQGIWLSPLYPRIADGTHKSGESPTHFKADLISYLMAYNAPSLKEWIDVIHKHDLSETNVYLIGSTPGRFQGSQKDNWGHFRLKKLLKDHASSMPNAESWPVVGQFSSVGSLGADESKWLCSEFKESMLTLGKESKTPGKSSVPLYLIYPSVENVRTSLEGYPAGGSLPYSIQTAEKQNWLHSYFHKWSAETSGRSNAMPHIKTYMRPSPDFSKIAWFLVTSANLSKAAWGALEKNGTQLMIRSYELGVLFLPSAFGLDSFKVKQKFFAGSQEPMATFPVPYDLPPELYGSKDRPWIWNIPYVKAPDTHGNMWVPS
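Recombinant E. coli-expressed Tdp1 (1 nM) preincubated with compound 15 min at RT, then 5'-biotin/3'-phosphotyrosine-FITC DNA substrate (15 nM) added for 5 min. AlphaScreen beads (10 ug/ml) added, 10 min RT; tyrosine-FITC cleavage read as signal loss.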
VP16 counter: Gal4-VP16 reporter inhibition counter-screen. 310,000 tested, 3.5% active. Potency, µM (series often up to 53.6 µM), inactives show at the top dose activity, negative = inhibition, actives largely listed as inhibitors. Drosophila S2 Gal4-VP16 UAS-luciferase, luminescence, 20 h;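 note: Gal4-VP16 expression switched on by copper sulfate through the metallothionein promoter; nearly all actives have a fitted effect of over 50% in size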
TDP1 cell noCPT: qHTS for Inhibitors of human tyrosyl-DNA phosphodiesterase 1 (TDP1): qHTS in cells in absence of CPT | Potency, µM (top dose mostly 46.2 µM), inactives show at the top dose activity change, negative = growth inhibition, actives largely listed as inhibitors | AID 686978, 2013 | 420,000 tested, 15% active | DT40 Tdp1-/- hTDP1 cells, no CPT, ATP luminescence, 48 h; note: nearly all actives have a fitted effect of over 55% in size
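Chicken DT40 Tdp1-/- cells stably complemented with human TDP1 were seeded at 400 cells/well with DMSO in place of 20 nM camptothecin. After compound pinning, cells grew at least 48 hr at 37 °C; viability read by CellTiter-Glo luminescence.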
Numbers without * were called inactive; ? = inconclusive; nt = not tested or not shown; [ ] = remark or other dose. Most compounds without a hit are left out; they make up all but 19% or so of the library. Calls come from the whole dose curve; as a rule, active = well fitted curve in the direction sought with a large enough effect; inconclusive = small, poorly fitted or top-dose-only effect, or another doubt; inactive = no such curve, though single readings can be large; an effect the other way counts as inactive or inconclusive. % is set by controls: 0 for no effect and ±100 for the full control effect; potency is the fitted concentration of half-maximal effect.

SMILES	RORg inh	TDP1 cell CPT	TDP1 block	VP16 counter	TDP1 cell noCPT
CN(C)c1ccc(/C=C/c2cc[n+]([O-])c3ccccc23)cc1	nt	-20%	nt	nt	-11%
N#Cc1ccccc1CN1C(=O)S/C(=C/c2cccn2-c2ccc(C(=O)O)cc2)C1=O	0%	-10%	14µM*	0%	-21%
Cc1ccc2nc(-c3ccc(NC(=O)COc4ccccc4)cc3)sc2c1	nt	-11%	-1%[12.3 µM]	nt	-13%
Cc1cc(C)c(NC(=O)C(=O)NCCc2csc(-c3ccc(F)cc3)n2)c(C)c1	nt	18µM*	3%	nt	16µM*
CCOC(=O)N1CCN(S(=O)(=O)c2ccc3c(c2)CC(C)N3C(C)=O)CC1 (configuration not stated)	1%	-28%	3%	-12%	?
CC(C)Cn1c(SCC(=O)N2CCCCC2)nc2ccccc2c1=O	-29%	?	-7%[56.1 µM]	-5%	26µM*
CN(C)c1ccc(-c2ccc3ncnc(NC4CC4)c3c2)cc1	26%	8.2µM*	nt	-4%	13µM*
O=C(C1=C[C@H](c2csc3ccccc23)C[C@H](OCCCCO)O1)N1CCN(Cc2ccccc2)CC1	-3%	26µM*	0%	-13%	?
COC(=O)c1c[nH]c(=S)n1Cc1ccccc1	nt	7%	nt	nt	-8%
CCOc1ccc2c(c1)n(CO)c(=S)n2CO	-25%	3%	8%	-4%	-2%
CC(C)(C)C(=O)O/N=C(\N)COc1cccc(Cl)c1	11%	-7%	nt	0%	-18%
N=C(N)SCc1cn(-c2ccccc2)nc1-c1ccc(Br)cc1	11µM*	9.2µM*	3%	?	7.3µM*
O=S(=O)(c1ccccc1)c1nc(-c2ccccc2Cl)oc1NCCCN1CCOCC1	nt	?	8%	nt	23µM*
COc1ccc(CN(Cc2cccn2C)S(=O)(=O)c2cccc(C(F)(F)F)c2)cc1	7%	18µM*	1%	2%	?
Cc1ccccc1Nc1cc(C)c2c(O)cccc2n1	?	?	5%	?	?
CCCN1CCC(NC(=S)Nc2cccc(Cl)c2Cl)CC1	-23%	18µM*	-3%	1%	?
COc1ccc(-c2cc(=O)[nH][nH]2)cc1	-13%	?	9%	4%	-3%
CCOCCCNC(=S)Nc1cc(C)cc(C)c1	6.3µM*	-14%	-5%	10µM*	-6%
CCOC(=O)Cn1c(=N)n(Cc2ccc(C(C)(C)C)cc2)c2ccccc21	nt	?	3%[2.28 µM]	nt	13µM*
O=C(CCCc1cccs1)Nc1nc(-c2ccc(F)cc2)cs1	35%[10 µM]	?	2%	-23%	8.2µM*
Cc1ccc2cc(CCNC(=O)c3cccs3)c(=O)[nH]c2c1C	28%	23µM*	4%	-7%	?
O=C(CC[C@H]1O[C@@H](n2cnc3c(NC(=O)c4ccccc4)ncnc32)[C@H](O)[C@@H]1O)NCc1ccccn1	nt	-2%	nt	nt	1%
CCOc1ccc(NC(=O)CN2C(=O)C(c3ccccc3)=NC23CCCCCC3)cc1	nt	?	0%	nt	?
COc1cccc(NC(=O)C(=O)c2cn(CC(=O)N3CCCC3)c3ccccc23)c1	43%	?	2%	19%	?
c1cncc(-c2nnc3sc(C4CCCCC4)nn23)c1	-7%	-20%	0%	0%	?
SMILES	RORg inh	TDP1 cell CPT	TDP1 block	VP16 counter	TDP1 cell noCPT
COc1ccccc1N1CCN(CCCCCCOc2ccc(F)cc2)CC1	-8%	23µM*	0%	2%	21µM*
Cc1ccc([N+](=O)[O-])cc1-c1[nH]c(-c2ccc(O)c(O)c2)nc1-c1ccccc1	?	16µM*	12%	-2%	16µM*
O=C1Nc2c(Br)cccc2C1=O	nt	8.2µM*	0%	nt	12µM*
COc1ccccc1CNc1nc(NCc2ccccc2)nc2ccsc12	nt	23µM*	nt	nt	15µM*
CN(C)c1ccc(/C=N/NC(=O)c2cc(-c3ccc4c(c3)OCO4)n[nH]2)cc1	-4%	18µM*	5%	24%	21µM*
CCOC(=O)N1CCN(S(=O)(=O)c2ccc(C)c(C(=O)NC3CCCCC3)c2)CC1	-17%	-4%	-6%	-12%	-25%
CCOC(=O)C1Oc2ccccc2C(c2ccccc2)=C1C(C)=O (configuration not stated)	-11%	nt	-4%	-5%	nt
Cc1cc(Cl)ccc1NS(=O)(=O)c1c(C(=O)N2CCCCCC2)c(C)n(C)c1C	nt	?	5%	nt	21µM*
CC(NC(=O)CN(C)CC(=O)Nc1ccc(F)c(F)c1F)c1ccccc1 (configuration not stated)	20%	?	-1%	-11%	20%
CCCCCc1cc(=O)oc2c(C(CCN3CCCC(C)C3)c3ccc4c(c3)OCO4)c(OC)cc(OC)c12 (configuration not stated)	11%	?	nt	3%	?
OCc1ccc(Cl)cc1Cl	14%	14%	nt	-3%	-10%
CCc1ccc(NS(=O)(=O)c2c(-c3ccccc3)csc2C(=O)OC)cc1	nt	?	-5%	nt	23µM*
O=C(Cc1ccc(Cl)cc1Cl)Nc1cccc(S(=O)(=O)Nc2ccccc2F)c1	?	15µM*	3%	?	23µM*
CC1(C)Cc2c(sc3c2c(=N)n(Cc2ccco2)c(=O)n3Cc2ccc(Cl)cc2)CO1	39%	-110%	0%	-15%	?
CCN(CCCNC(=O)C1CCCN(S(=O)(=O)CC)C1)c1cccc(C)c1 (configuration not stated)	28%	23µM*	4%	-8%	15µM*
O=C(NNC(=O)c1cc(Br)ccc1O)c1csc(N2CCOCC2)n1	nt	?	0%[56.1 µM]	nt	21µM*
C/C(=N\NC(=O)c1csc(C)c1C)c1ccc(Cl)s1	-7%	23µM*	5%	-3%	23µM*
Cc1ccc(Cl)cc1N1CCN(C(=O)C(C)n2ncn3cccc3c2=O)CC1 (configuration not stated)	25%	18µM*	3%	-2%	23µM*
C/C(=N\NC(=O)c1cc(C2CC2)nc2ccccc12)c1ccc(O)cc1O	16µM*	6.5µM*	4%	18µM*	5.2µM*
O=C1CN(C(=O)CSc2nc(-c3ccccc3)cs2)c2ccccc2N1	31%	-18%	8%	20%	?
COc1ccc(C(C)C)cc1-c1cccc2nncn12	nt	-21%	nt	nt	?
